# Measurements: PubChem BioAssay AID624483 (NMMLSC, 2012)
# Out of some 360,000 compounds screened, about 11,000 (3.1%) were called active. Not shown: some 2% with an inconclusive outcome. Many of the other results were omitted from the sample, so actives are more common in it than they were. Unmarked numbers belong to inactive results. Cut-off read from the data, not from the text of the source: active = fluorescence intensity above about 16000; inconclusive = no clear call, values can overlap the other calls; inactive = below that.
# Assay: counter-screen for toxin protease inhibitors: compound fluorescence, primary screen, artefact control for toxin protease inhibitor project, biochemical, multiplex microsphere, HTS (AID 624483)
# Settings: compound autofluorescence counterscreen, microsphere flow cytometry; active compounds read high
row,SMILES,fluorescence intensity
1,COc1ccc(OC)c(NC(=O)N[C@H](Cc2ccccc2)C(=O)NN)c1,5710
2,Cc1cccc(C)c1-n1nnnc1C1(C)CCC(=O)N1CCOc1ccccc1 (centres undefined),6150
3,O=S(=O)(NCc1ccccc1)c1ccc(S(=O)(=O)N2CCCC2)cc1,4970
4,CCCNC(=O)C1(C)CCN(Cc2csc(-c3ccc(Cl)cc3)n2)C1 (centres undefined),3720
5,O=C(c1ccc(F)cc1)N1CCCC(c2nc(-c3cccs3)no2)C1 (centres undefined),4320
6,CCCCn1c(SCC(=O)N2CCOCC2)nc2c1c(=O)n(C)c(=O)n2C,5590
7,COC(=O)[C@@]1(Cc2ccc(OC)cc2)[C@H]2c3cc(C(=O)N4CCCC4)n(Cc4ccc(OC(F)(F)F)cc4)c3C[C@H]2CN1C(=O)c1ccccc1,5540
8,COc1cc(/C=N\NC(=O)c2nonc2N)c(OC)cc1Br,2500
9,O=[N+]([O-])c1ccc(C=Nc2ccc(Cl)cc2Cl)s1,22300 (active)
10,COCCOCCn1cnc2ccccc21,9770
11,COCCCNC(=S)NCCNc1nc2cc(C)c(C)cc2cc1C#N,4720
12,CC(NC(=O)Nc1ccc2c(c1)OCO2)c1ccncc1 (centres undefined),2060
13,CN1OC[C@@H]2CN(C(=O)C(C)(C)C)[C@H](c3ccc(-n4ccnc4)cc3)C[C@@H]21,4320
14,C=CCn1c(SCCOc2ccc(OC)cc2)nnc1C(NC(=O)c1ccc(OC)cc1)C(C)C (centres undefined),24400 (active)
15,O=C(NC1CCCC1)C(c1ccccn1)N(C(=O)c1csnn1)C1CCCC1 (centres undefined),3210
16,CCCCCCSc1nsc(N)n1,6410
17,Clc1ccc(C2=CSC3=Nc4cccc5cccc(c45)N23)cc1,21800 (active)
18,Fc1cccc(Cc2c(-c3ccc(Cl)cc3)nc3ccc(Cl)cn23)c1,8180
19,C=C1C(=O)[C@]23C[C@H]1CCC2[C@@]1(C)C(C[C@@H]3O)[C@](C)(C(=O)O)CC[C@@H]1O (some centres undefined),4260
20,Cc1nc2c(OCc3cccc(Cl)c3)cccn2c1N(C)CC1CC1,3860
21,CN(Cc1ccccc1)C(=O)COc1ccccc1,2850
22,COc1cccc(NC(=O)CSc2nnc(C3CCCCC3)n2N)c1,7460

row,SMILES,fluorescence intensity
1,Cc1[nH]c2ccccc2c1C(=O)CSCC(=O)O,23600 (active)
2,CN(Cc1ccc(C(F)(F)F)cc1)C(=O)[C@H]1O[C@@H](n2cnc3c(N)ncnc32)[C@H](O)[C@@H]1O,4210
3,COc1ccc(/C(O)=C2/C(=O)C(=O)N(CCCN(C)C)C2c2ccccc2)cc1OC (centres undefined),21200 (active)
4,CCNc1nc(NC(C)C)nc(N2CC(=O)N(CC(=O)OCC)C2=N)n1,10500
5,Clc1ccc(C[n+]2cc(-c3ccccc3)n3c2CCC3)cc1,3590
6,CCOC(=O)CNC(=O)CSc1nc2cccnc2n1CC,4460
7,O=C1NC2(CCCCC2)N=C1c1ccccc1,24900 (active)
8,COc1ccc(S(=O)(=O)NCCCCOc2ccc(Cl)cc2)cc1,3450
9,Cc1occc1C(=O)N/N=C/c1ccc(-c2cccc([N+](=O)[O-])c2)o1,6020
10,Cc1ccccc1C1=NC(C(F)(F)F)(C(F)(F)F)c2c(n(-c3ccc(F)cc3)c(=O)[nH]c2=O)N1,10500
11,Cc1ccc(Cn2c(C)c(C(=O)NCc3ccccc3C(F)(F)F)sc2=O)cc1,5600
12,CCN(CC)CCCC(C)n1c2nc(=O)[nH]c(=O)c-2nc2cc(Cl)ccc21 (centres undefined),3960
13,CC(=O)Nc1c(-c2ccc(C)cc2)nc2ccc(Cl)cn12,2860
14,COc1ccc2nc(-c3ccccn3)ccc2c1,4000
15,O=C(Nc1cccc2ccccc12)c1[nH]c(-c2ccccc2)c2c1C(=O)N(C1CC1)C2=O,5310
16,O=C(/C=C/NNC(=O)c1cccc(Br)c1)c1ccccc1,3590
17,Cc1cc(C(F)(F)F)nc(SCC(=O)Nc2nccs2)n1,4960
18,N#Cc1ccc(-c2nc3c(Cl)cc(C(F)(F)F)cn3c2Cc2ccccc2C(F)(F)F)cc1,5560
19,CC(=O)Nc1cccc(-c2cc(NC(C)=O)c3ncc(-c4ccccc4)n3c2)c1,3750
20,C=CCn1c(=O)n(C)c2c(=O)n(C)c(=O)n(C)c21,3000
21,Cn1c2ccccc2n2c(=O)c(=O)n(CC(=O)c3ccc(F)cc3)nc12,8720
22,Cc1ccc(NC(=O)CCNS(=O)(=O)c2ccc3c(c2)oc(=O)n3C)cc1C,22000 (active)
